Measured values taken from PubChem BioAssay (EPA / NIEHS).
Records with an inconclusive call do not appear. The source made the active and inactive calls. Rule for the calls, unless noted: active = hit-call score of the fitted dose curve at least 0.9, where 1 is the maximum; inactive = score below 0.9.

Key:
[1] = target: rat Thyrotropin Releasing Hormone Receptor (TRH), Trhr (gene 25570) (UniProt Q01717); experiment: NVS_GPCR_rTRH: NovaScreen (NVS) G Protein-Coupled Receptor Assay for rat Thyrotropin Releasing Hormone Receptor (TRH) (AID 2283329; active = hit-call score of the fitted dose curve at least 0.9, where 1 is the maximum;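 note: hit means lower bound tracer signal versus DMSO baseline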)
Sequence of rat Thyrotropin Releasing Hormone Receptor (TRH), Trhr (gene 25570) (Q01717 whole entry, looked up): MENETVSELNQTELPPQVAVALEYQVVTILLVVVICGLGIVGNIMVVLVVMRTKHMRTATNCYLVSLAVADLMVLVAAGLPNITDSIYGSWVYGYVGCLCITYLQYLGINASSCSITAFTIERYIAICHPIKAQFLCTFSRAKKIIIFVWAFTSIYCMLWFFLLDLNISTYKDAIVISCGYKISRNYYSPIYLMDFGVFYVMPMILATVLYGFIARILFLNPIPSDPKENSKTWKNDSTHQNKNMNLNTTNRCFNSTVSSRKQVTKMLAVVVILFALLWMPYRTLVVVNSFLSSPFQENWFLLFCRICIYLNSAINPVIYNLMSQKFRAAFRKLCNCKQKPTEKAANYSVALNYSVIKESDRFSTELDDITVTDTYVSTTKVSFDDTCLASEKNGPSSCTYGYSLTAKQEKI
Procedure, shortened: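 Rat forebrain membranes; radioligand displacement at TRH receptor by filter-based scintillation counting, read 4 h after dosing. Duplicate single-point screen at 25 uM, actives rerun in concentration series; loss of signal relative to DMSO.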

[2] = target: Nuclear receptor subfamily 1 group I member 2 (Homo sapiens) (UniProt O75469); experiment: NVS_NR_hPXR: NovaScreen (NVS) Nuclear Receptor Binding Assay for human Pregnane X Receptor (PXR) (AID 2283365; active = hit-call score of the fitted dose curve at least 0.9, where 1 is the maximum;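 note: a drop in FRET signal versus DMSO baseline means the compound binds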)
Sequence of Nuclear receptor subfamily 1 group I member 2 (Homo sapiens) (O75469 whole entry, looked up): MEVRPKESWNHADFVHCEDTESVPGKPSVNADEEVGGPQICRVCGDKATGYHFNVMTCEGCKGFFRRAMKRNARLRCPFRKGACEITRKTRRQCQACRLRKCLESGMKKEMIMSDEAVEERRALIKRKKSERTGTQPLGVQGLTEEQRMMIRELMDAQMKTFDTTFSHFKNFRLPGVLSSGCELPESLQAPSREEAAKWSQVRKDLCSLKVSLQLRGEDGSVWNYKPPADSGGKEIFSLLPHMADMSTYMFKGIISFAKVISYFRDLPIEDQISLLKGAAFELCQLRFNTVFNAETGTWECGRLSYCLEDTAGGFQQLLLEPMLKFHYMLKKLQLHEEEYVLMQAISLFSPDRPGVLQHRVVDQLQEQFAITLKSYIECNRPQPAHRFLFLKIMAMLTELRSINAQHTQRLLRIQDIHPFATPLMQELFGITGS
Procedure, shortened: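 TR-FRET signal read at 2 h in a cell-free human PXR binding format. DMSO served as negative control and baseline; activity scored as signal loss. Single-concentration duplicate screen (25 uM), then concentration-response follow-up.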

[3] = target: Bile acid receptor (Homo sapiens) (UniProt Q96RI1); experiment: OT_FXR_FXRSRC1_1440: Odyssey Thera (OT) 24-hour HEK293T Protein-Complementation Assay for Farnesoid X receptor/SRC-1 Co-activator (AID 2283384; active = hit-call score of the fitted dose curve at least 0.9, where 1 is the maximum)
Sequence of Bile acid receptor (Homo sapiens) (Q96RI1 whole entry, looked up, the tested form may be a part): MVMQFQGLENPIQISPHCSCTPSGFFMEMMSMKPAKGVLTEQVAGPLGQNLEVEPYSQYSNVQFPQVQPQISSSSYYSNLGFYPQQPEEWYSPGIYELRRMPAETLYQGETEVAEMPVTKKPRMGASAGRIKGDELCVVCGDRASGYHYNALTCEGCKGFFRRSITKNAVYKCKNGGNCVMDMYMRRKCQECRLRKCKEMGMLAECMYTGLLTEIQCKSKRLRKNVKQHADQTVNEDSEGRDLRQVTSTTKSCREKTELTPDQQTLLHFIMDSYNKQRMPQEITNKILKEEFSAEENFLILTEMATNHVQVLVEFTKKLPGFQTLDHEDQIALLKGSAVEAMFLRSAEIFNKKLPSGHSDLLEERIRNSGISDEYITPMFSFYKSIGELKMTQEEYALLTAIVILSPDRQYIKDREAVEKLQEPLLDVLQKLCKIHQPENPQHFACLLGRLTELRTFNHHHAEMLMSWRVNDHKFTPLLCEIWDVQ
Procedure, shortened: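 Cell-based binding reporter: interaction of FXR with SRC-1 brings reporter fragments together, giving a fluorescence signal read 24 h after dosing of HEK293T cells.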

[4] = CPHEA_Stoker_NIS_Cytotoxicity: Cytotoxicity Assessment for CPHEA's Radioactive Iodide Uptake (RAIU) Assay for Sodium/Iodide Symporter (NIS) Inhibition, Stoker and Laws Labs (AID 2283897; active = hit-call score of the fitted dose curve at least 0.9, where 1 is the maximum)
Procedure, shortened: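 hNIS-HEK293T-EPA cells, human NIS expressed in HEK293T, treated 2 h with chemicals (0.001–100 uM, 0.5% final DMSO). ATP content read by CellTiter-Glo luminescence; loss of signal analysed relative to DMSO.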

[5] = CCTE_Deisenroth_AIME_384WELL_CTox_Active: Cytotoxicity Assessment (CTOX) in CCTE's 384-well Estrogen Receptor Transactivation Assay with AIME metabolic competence (metabolism positive), Deisenroth Lab (AID 2284037; active = hit-call score of the fitted dose curve at least 0.9, where 1 is the maximum;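 note: chemicals first conditioned 2 h by alginate-bound induced rat liver S9 before cells; activity means signal loss indicating cell death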)
Procedure, shortened: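 Cytotoxicity in VM7Luc4E2 breast cells, 24 hour, measured as protease-substrate fluorescence loss, after 2-hour metabolic conditioning with induced rat hepatic S9 in alginate microspheres. Concentrations 0.002 - 200 uM, 10 points, bidirectional fitting.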

[6] = CCTE_Simmons_CellTiterGLO_HEK293T: Viability Assessment in CCTE's Assays for Thyroperoxidase (TPO) Inhibition, Simmons Lab (AID 2283665; active = hit-call score of the fitted dose curve at least 0.9, where 1 is the maximum;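 for AC50: cells exposed to compound for 24 h before readout; actives reduce ATP signal below DMSO vehicle meaning cytotoxicity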)
Procedure, shortened: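 Cytotoxicity counter-screen: human HEK293T cells in low-serum (1% FBS) medium receive test chemical, 5 nM to 87.5 uM final, for 24 h; ATP is quantified by luciferase luminescence.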

[7] = target: chimpanzee Androgen Receptor (AR), AR (gene 747460) (UniProt O97775); experiment: NVS_NR_cAR: NovaScreen (NVS) Nuclear Receptor Binding Assay for chimpanzee Androgen Receptor (AR) (AID 2283346; active = hit-call score of the fitted dose curve at least 0.9, where 1 is the maximum;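 note: radioligand displacement from AR measured by scintillation counting in a cell-free assay; a loss of bound radioligand signal versus DMSO counts as binding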)
Sequence of chimpanzee Androgen Receptor (AR), AR (gene 747460) (O97775 whole entry, looked up): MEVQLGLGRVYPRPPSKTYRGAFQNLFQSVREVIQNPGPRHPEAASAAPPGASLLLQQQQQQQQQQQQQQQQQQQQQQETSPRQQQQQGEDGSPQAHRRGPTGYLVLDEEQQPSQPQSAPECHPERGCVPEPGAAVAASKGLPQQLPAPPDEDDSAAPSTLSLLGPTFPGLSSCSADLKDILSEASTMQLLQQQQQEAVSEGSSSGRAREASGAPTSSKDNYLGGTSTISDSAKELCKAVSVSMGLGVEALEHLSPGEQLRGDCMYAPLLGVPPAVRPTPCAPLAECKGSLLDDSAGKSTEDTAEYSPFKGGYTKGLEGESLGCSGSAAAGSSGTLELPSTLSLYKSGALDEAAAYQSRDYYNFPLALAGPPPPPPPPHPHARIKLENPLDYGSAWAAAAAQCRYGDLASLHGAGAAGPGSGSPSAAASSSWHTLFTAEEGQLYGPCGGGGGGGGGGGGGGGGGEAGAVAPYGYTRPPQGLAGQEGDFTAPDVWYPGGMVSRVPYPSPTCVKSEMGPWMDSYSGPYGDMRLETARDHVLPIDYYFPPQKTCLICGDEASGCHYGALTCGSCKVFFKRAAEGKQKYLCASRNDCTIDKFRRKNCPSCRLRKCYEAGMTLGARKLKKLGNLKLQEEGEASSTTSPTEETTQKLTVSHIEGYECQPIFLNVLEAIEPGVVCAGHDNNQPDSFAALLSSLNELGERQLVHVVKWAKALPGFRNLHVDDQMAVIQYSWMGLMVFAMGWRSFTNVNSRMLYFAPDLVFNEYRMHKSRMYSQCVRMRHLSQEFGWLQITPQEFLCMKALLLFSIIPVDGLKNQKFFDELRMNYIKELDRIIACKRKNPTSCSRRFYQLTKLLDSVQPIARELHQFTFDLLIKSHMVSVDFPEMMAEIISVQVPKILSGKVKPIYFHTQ
Procedure, shortened: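 Cell-free competition binding with insect-cell (Sf9/Sf21) extracted chimpanzee AR; scintillation signal from lysate at 72 h. Screened in duplicate at 25 uM, then concentration-response for actives; fitting relative to DMSO.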

[8] = CCTE_Shafer_MEA_acute_spike_number: CCTE's Neural Acute Assay for Total Number of Spikes, Shafer Lab (AID 2284008);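 for AC50: curve fitted for decrease in spike count so AC50 reflects inhibitors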
Procedure, shortened: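 Rat cortical cultures, DIV 13/15, 37 C. 40 min baseline rec, cpd 0.03-40 uM, 40 min post-dose rec. Band-pass 300-5000 Hz, spike threshold 8x rms; % change in spike count per well, DMSO neg ctrl, loss-of-signal fit.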

[9] = CCTE_Shafer_MEA_acute_firing_rate_mean: CCTE's Neural Acute Assay for Mean Firing Rate, Shafer Lab (AID 2284009);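 note: analyzed for loss of signal so actives lower firing rate relative to DMSO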
Procedure, shortened: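 Percent change in well-mean firing rate was derived from extracellular spikes detected at 8x rms noise (300-5000 Hz band-pass) before and after a 40-min compound exposure. Cultures were primary rat cortical neurons, tested at 0.03-40 uM.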

[10] = CCTE_Shafer_MEA_acute_burst_number: CCTE's Neural Acute Assay for Single-Electrode Bursts, Shafer Lab (AID 2284013)
Procedure, shortened: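 Spontaneous network activity of primary rat cortical neurons was recorded extracellularly on microelectrode arrays at 37 C, with 40-min periods before and during exposure to 0.03-40 uM compound on DIV 13 or 15.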

[11] = CCTE_Shafer_MEA_acute_per_burst_spike_number_mean: CCTE's Neural Acute Assay for Average Number of Spikes Per Burst, Shafer Lab (AID 2284015);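 note: hits are decreases in mean spikes per burst versus baseline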
Procedure, shortened: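 Rat primary cortical neurons on 48-well MEAs (DIV 13 or 15) were treated with 0.03-40 uM compound at 37 C. Mean spikes per burst over 40 min were recorded before and after exposure and expressed as percent change from baseline, relative to DMSO.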

[12] = CCTE_Shafer_MEA_acute_interburst_interval_mean: CCTE's Neural Acute Assay for Mean Interburst Interval, Shafer Lab (AID 2284016);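 note: percent change of mean interburst interval versus each well's own pre-dose baseline; curves fitted for decrease in interburst interval relative to DMSO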
Procedure, shortened: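 Rat primary cortical neurons on 48-well MEAs at DIV 13 or 15 were exposed acutely to 0.03-40 uM. Spikes detected at 8x rms noise, 37 C. Mean interburst interval from 40 min recordings expressed as percent change from 40 min pre-treatment baseline.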

[13] = CCTE_Shafer_MEA_acute_burst_percentage_mean: CCTE's Neural Acute Assay for Percentage of Spikes in a Burst, Shafer Lab (AID 2284017);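 for AC50: curve fitted for loss of signal so potency reflects decreased burst percentage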
Procedure, shortened: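 Primary rat cortical neurons on 48-well MEA plates, treated on DIV 13 or 15 at 0.03-40 uM. Spikes detected at 8x rms noise at 37C; percent change from 40-min baseline to 40-min post-dose recording, fitted versus DMSO.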

[14] = CCTE_Shafer_MEA_acute_burst_percentage_std: CCTE's Neural Acute Assay for Standard Deviation of Burst Percentage, Shafer Lab (AID 2284018);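 note: fitted in the negative direction so actives lower burst percentage SD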
Procedure, shortened: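 Value is percent change from baseline in the across-electrode SD of spikes-in-bursts percentage, wells with >/= 10 active electrodes. Acute 40-min exposure to 0.03-40 uM on DIV 13 or 15 rat cortical cultures, recorded at 37 C after 40-min baseline.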

[15] = CCTE_Shafer_MEA_acute_per_network_burst_spike_number_mean: CCTE's Neural Acute Assay for Average Number of Spikes in a Network Burst, Shafer Lab (AID 2284019);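 for AC50: curve fitted for loss of signal so actives reduce spikes per network burst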
Procedure, shortened: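 Read-out is mean spike count per network burst, taken as percent change between a 40-min pre-exposure and a 40-min post-exposure recording per well. Rat primary cortical neurons on MEAs at 37 C, DIV 13 or 15; compounds at 0.03-40 uM.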

[16] = CCTE_Shafer_MEA_acute_per_network_burst_spike_number_std: CCTE's Neural Acute Assay for Standard Deviation of Number of Spikes in a Network Burst, Shafer Lab (AID 2284020);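 note: fitted for decrease in spike-number SD versus DMSO so actives lower it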
Procedure, shortened: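 Spontaneous network activity of primary rat cortical neurons is recorded extracellularly before and after a 40-min compound exposure (0.03-40 uM) at 37 C. The endpoint is the well's percent change in burst spike-number SD.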

[17] = CCTE_Shafer_MEA_acute_per_network_burst_electrodes_number_mean: CCTE's Neural Acute Assay for Mean Number of Electrodes in a Network Burst, Shafer Lab (AID 2284021);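 note: curves fitted for decreases only so hits reduce electrodes per burst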
Procedure, shortened: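 Readout: % change in mean electrodes active per network burst, post- vs pre-treatment, each well. Spikes detected at 8x rms noise after 300-5000 Hz band-pass; rat cortical cultures, DIV 13/15, compounds 0.03-40 uM, DMSO baseline.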

[18] = CCTE_Shafer_MEA_acute_network_burst_percentage: CCTE's Neural Acute Assay for Percentage of Network Bursts, Shafer Lab (AID 2284022);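 note: curves fitted for loss so actives lower network burst percentage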
Procedure, shortened: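 Rat cortical cultures, DIV 13/15; 20 min equilibration, 40 min baseline, compound 0.03-40 uM, 40 min recording, 37 C. Spikes: 300-5000 Hz band-pass, threshold 8x rms noise. Readout: % change in network-burst spike fraction; loss direction vs DMSO.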

[19] = CCTE_Shafer_MEA_acute_cross_correlation_area: CCTE's Neural Acute Assay for Area of Cross Correlation, Shafer Lab (AID 2284024);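 note: area under pooled inter-electrode spike cross-correlation near zero lag as percent change from own baseline; curves fitted for loss of cross-correlation area so actives lower synchrony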
Procedure, shortened: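 Rat cortical cultures, DIV 13/15, MEA; spikes detected at 8x rms noise (300-5000 Hz band-pass). Compound 0.03-40 uM, ≥3 wells each. Readout: % change in pooled inter-electrode cross-correlation area vs own baseline; DMSO negative control.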

[20] = CCTE_Shafer_MEA_acute_LDH: CCTE's Lactate Dehydrogenase Assay for Cytotoxicity in the Neural Acute Assay, Shafer Lab (AID 2284086; active = hit-call score of the fitted dose curve at least 0.9, where 1 is the maximum;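 note: active means LDH release rises above DMSO vehicle level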)
Procedure, shortened: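 Released lactate dehydrogenase, read at 490 nm, indicated cytotoxicity after acute 40-min compound treatment of rat cortical neuron networks grown on 48-well MEA plates.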

COC(=O)[C@]1(C)CCC[C@@]2(C)[C@H]1CC=C1C=C(C(C)C)CC[C@@H]12
outcome [1]: inactive | outcome [2]: inactive | AC50 [3]: 12.8 µM (active) | outcome [4]: inactive

C1=CCC=C1
outcome [5]: inactive

CCCCCCC1CCC(=O)O1 (stereo not given)
outcome [1]: inactive

CN(C)c1ccc(C(c2ccccc2)c2ccc(N(C)C)cc2)cc1
AC50 [6]: 25.3 µM (active)

Cc1cccnc1
outcome [4]: inactive

Cc1ccccc1S(N)(=O)=O
AC50 [7]: 1.88 µM (active)

Cc1cc(-n2nc3ccc(Cl)cc3n2)c(O)c(C(C)(C)C)c1
AC50 [7]: 0.741 µM (active)

Cc1cc(C)c(S(=O)(=O)O)cc1N=Nc1cc(S(=O)(=O)O)c2ccccc2c1O
outcome [1]: inactive | AC50 [6]: 13.1 µM (active)

Nc1ccc(S(=O)(=O)Nc2cnc3ccccc3n2)cc1
outcome [2]: inactive

CC1(C)S[C@@H]2[C@H](NC(=O)[C@H](N)c3ccccc3)C(=O)N2[C@H]1C(=O)O
outcome [8]: inactive | outcome [9]: inactive | outcome [10]: inactive | outcome [11]: inactive | AC50 [12]: 1.61 µM (active) | AC50 [13]: 0.0814 µM (active) | outcome [14]: inactive | outcome [15]: inactive | outcome [16]: inactive | outcome [17]: inactive | AC50 [18]: 3.57 µM (active) | outcome [19]: inactive | outcome [20]: inactive

Cc1cc2nc3c(=O)[nH]c(=O)nc-3n(C[C@H](O)[C@H](O)[C@H](O)CO)c2cc1C
AC50 [3]: 52.7 µM (active) | outcome [4]: inactive

CCCCOC(=O)COc1ccc(Cl)cc1Cl
outcome [5]: inactive

CCOC(=O)c1ccccc1
outcome [2]: inactive

CCCCC(CC)COC(=O)CS (stereo not given)
outcome [6]: inactive

CC(=O)OC(C)(C)Cc1ccccc1
outcome [3]: inactive

CN(C)Cc1cc(C(C)(C)C)c(O)c(C(C)(C)C)c1
AC50 [8]: 2.98 µM (active) | AC50 [9]: 2.98 µM (active) | outcome [10]: inactive | outcome [11]: inactive | outcome [12]: inactive | AC50 [13]: 24.1 µM (active) | AC50 [14]: 15 µM (active) | AC50 [15]: 0.0516 µM (active) | AC50 [16]: 0.0258 µM (active) | outcome [17]: inactive | outcome [18]: inactive | outcome [19]: inactive | outcome [20]: inactive

CC[N+](CC)(CC(=O)Nc1c(C)cccc1C)Cc1ccccc1 (tested in a mixture with another compound)
AC50 [8]: 0.256 µM (active) | AC50 [9]: 0.694 µM (active) | outcome [10]: inactive | outcome [11]: inactive | outcome [12]: inactive | AC50 [13]: 2.13 µM (active) | outcome [14]: inactive | outcome [15]: inactive | outcome [16]: inactive | outcome [17]: inactive | outcome [18]: inactive | outcome [19]: inactive | outcome [5]: inactive | outcome [20]: inactive

C=C1CC[C@H]2C[C@@H]1C2(C)C
outcome [1]: inactive | outcome [2]: inactive

CCC(C)=NO
outcome [5]: inactive

CCCCCC[C@@H](O)C/C=C\CCCCCCCC(=O)O
outcome [1]: inactive | outcome [3]: inactive | outcome [4]: inactive

CC(C)CC(=O)CC(C)C
outcome [5]: inactive

O=C1NC(=O)C2CC=CCC12 (stereo not given)
outcome [3]: inactive

CCCCCC1CCCC(=O)O1 (stereo not given)
outcome [7]: inactive

O=C(OCc1ccccc1)c1ccccc1
outcome [2]: inactive | outcome [4]: inactive

COC(=O)/C=C\C(=O)OC
outcome [7]: inactive

CC[N+](CC)(CC(=O)Nc1c(C)cccc1C)Cc1ccccc1
outcome [7]: inactive

CN(C)CCC(c1ccc(Cl)cc1)c1ccccn1 (stereo not given)
outcome [8]: inactive | outcome [9]: inactive | outcome [10]: inactive | AC50 [11]: 24.3 µM (active) | AC50 [12]: 23.9 µM (active) | AC50 [13]: 23.8 µM (active) | AC50 [14]: 27.1 µM (active) | AC50 [15]: 3.62 µM (active) | AC50 [16]: 19.5 µM (active) | AC50 [17]: 3.59 µM (active) | AC50 [18]: 22.8 µM (active) | outcome [19]: inactive | outcome [20]: inactive

COc1ccc(C(=O)c2ccccc2O)c(O)c1
AC50 [6]: 81.7 µM (active) | AC50 [8]: 0.0215 µM (active) | AC50 [9]: 0.00533 µM (active) | AC50 [10]: 0.003 µM (active) | outcome [11]: inactive | outcome [12]: inactive | outcome [13]: inactive | outcome [14]: inactive | outcome [15]: inactive | outcome [16]: inactive | outcome [17]: inactive | AC50 [18]: 0.003 µM (active) | AC50 [19]: 0.0203 µM (active) | outcome [20]: inactive

CCCCC(CC)COC(=O)C=Cc1ccc(OC)cc1 (stereo not given)
outcome [6]: inactive
